# From the supplement of paper PMC3334620
# The full ranking holds about 33,000 sequences; the median of “E-score (-0.5 to 0.5)” is about -8e-05, and the highest 2% start at about 0.23. The list comes from a sample in which the highest values are over-represented; it also holds similar and randomly drawn sequences.
# Biological target: T1, Nrg2 (UniProt P38082)
# T1 sequence: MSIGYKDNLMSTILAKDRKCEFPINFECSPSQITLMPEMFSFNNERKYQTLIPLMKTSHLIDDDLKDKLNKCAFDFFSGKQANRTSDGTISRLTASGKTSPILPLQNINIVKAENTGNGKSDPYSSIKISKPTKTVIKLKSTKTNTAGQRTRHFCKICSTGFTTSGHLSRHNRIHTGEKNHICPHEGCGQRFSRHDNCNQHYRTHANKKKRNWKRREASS
# Assay: PBM E-score (8-mer binding enrichment) (E-score (-0.5 to 0.5)); higher = stronger / more preferred TF binding
# Conditions: protein concentration: 100 nM; construct: GST-full length
# Description: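 Universal 'all 10-mer' protein binding microarrays (Agilent AMADID 015681) probed with GST-tagged S. cerevisiae TFs (full-length or DBD) made by in vitro transcription/translation (PURExpress), about 100-200 nM. Bound TF was detected with fluorescent anti-GST. Each ungapped 8-mer (which stands for itself and its reverse complement) is scored by the PBM enrichment score (E-score), a modified Wilcoxon-Mann-Whitney statistic from -0.5 to +0.5, computed with the Universal PBM Analysis Suite. Scale: above 0.35 generally sequence-specific binding.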
row,Sequence,PBM E-score
1,ATTGAGAA,0.232
2,AATGCGCG,0.177
3,ATAATCCC,0.24
4,GCGGACAA,0.15
5,AATGTTGA,-0.019
6,TCACTAAA,0.099
7,CGCAAAGA,0.111
8,AACGGTCT,-0.127
9,ACTAAGGG,0.0502
10,CCGCGCCG,-0.0754
11,AACGTTTC,-0.144
12,GCCGCAAC,0.192
13,AGGGCTGA,-0.201
14,AGCATCGC,-0.0887
15,AATTGCTC,-0.145
16,CGCGCAGC,0.0142
17,CTCCGAAA,-0.0954
18,AACCGCGA,0.256
19,CAGGGGCC,0.191
20,CCTCTTGA,0.0273
21,GCGTTAGA,0.0176
22,GTCCCTGA,0.356

row,Sequence,PBM E-score
1,AATCATAC,0.116
2,CCGGACAA,0.058
3,ACTATTAA,0.175
4,AAGGTCCA,0.073
5,ACCCTGCA,0.376
6,GAACTCGA,0.0868
7,ATATTAAG,0.0738
8,TCTCTCAA,0.14
9,CAGGTCCA,0.0188
10,GTTGCCAA,0.0119
11,GCCACAAA,0.0838
12,AGTCCCTG,0.294
13,CAATTCGG,0.0993
14,CGTCACAG,0.282
15,ATTGGCCA,0.171
16,ATCTCAAG,0.238
17,AATGCAAG,0.0402
18,AATATTAT,0.219
19,CACGCGAA,-0.135
20,CGGGGCCC,0.221
21,ATGTCCTC,0.0325
22,AAACAAAA,0.0254

row,Sequence,PBM E-score
1,CGCAACTC,0.147
2,ATCCCTCG,0.0848
3,ACGAAGCC,-0.0825
4,CCCACAAG,-0.0136
5,AGGCGGGG,0.0214
6,GAACAAAC,0.323
7,AACGAAAG,-0.0319
8,ATATAGTG,0.241
9,AATATTCC,0.233
10,CCAGGGAG,-0.107
11,CATGCGCA,0.164
12,ATGGCCCA,-0.0568
13,GCCCTGCA,0.044
14,CTTCGTTC,-0.00176
15,CTCCTGAC,0.0802
16,TCATAAAA,-0.032
17,ACTTGTCA,0.0495
18,AAAATCTT,-0.0461
19,AAACAAAC,-0.0324
20,CGCGCGTA,0.133
21,TTAGTAAA,0.169
22,CACGCGCA,-0.0169

row,Sequence,PBM E-score
1,CTGCTTTC,0.104
2,ACCCCTAA,0.172
3,CTGCCACA,-0.117
4,CTCGTTGC,0.212
5,ACGTGAGA,-0.11
6,TGAGTCAA,0.0756
7,GGCGGGGA,0.249
8,ACAACACA,0.0869
9,TAATATGA,0.0376
10,ATATGGAT,0.247
11,CCTGATAC,0.229
12,GGGACCTA,0.245
13,CTAGATGA,-0.0603
14,CAATTGCC,-0.00722
15,ACAGCTCC,-0.0601
16,CGACGGTA,0.0706
17,CAGCAGCC,0.0863
18,AACCCTTC,0.168
19,ATAAGAAC,0.36
20,ATGTAGTA,0.154
21,AACCCCTA,0.25
